# From PubChem BioAssay (NCATS)
# Results filed as inconclusive are left out. A number with no mark means an inactive call. Calls of active or inactive are those of the source. The call rests on the fitted dose curve; in most records, active means well fitted inhibition curve with a large enough effect; inconclusive means small, poorly fitted or top-dose-only effect; inactive means flat fitted curve, though single readings scatter. Residues, ends and D or L forms follow the SMILES beside them. *: point of attachment. Cbz = O=C(OCc1ccccc1)*
# Columns and labels:
# [1] = tested on: NIH3T3; assay: Cytotoxic Profiling of Annotated Libraries Using Quantitative High-Throughput Screening (AID 1296008); conditions: Five cell lines viability, CellTiter-Glo ATP luminescence, 48-72 h; max response: hits give low values
# In short: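 Cytotoxicity was measured as CellTiter-Glo ATP luminescence, read after 10 min at room temperature. Compound treatment of the cells lasted 48 or 72 hr at 37 degrees Celsius in a qHTS format.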
# [2] = tested on: MKL-2; assay: qHTS assay to identify novel small-molecules to repurpose for Merkel cell carcinoma treatment (AID 1296009); conditions: MCC and control cell lines, CellTiter-Glo viability, 72 h; series mostly up to 46 µM
# In short: (§1)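 72 hr, 37 degree celsius; NPC 8-pt / MIPE 11-pt dose response; compound pinned in DMSO; CellTiter-Glo, 10 min RT, luminescence; normalized to no-cell and DMSO controls.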
# [3] = tested on: UISO; assay: as above; conditions: MCC and control cell lines, CellTiter-Glo viability, 72 h; series mostly up to 46 µM
# In short: as §1
# [4] = tested on: MCC-13; assay: as above; conditions: MCC and control cell lines, CellTiter-Glo viability, 72 h; series mostly up to 46 µM
# In short: as §1
# [5] = tested on: MKL-1; assay: as above; conditions: MCC and control cell lines, CellTiter-Glo viability, 72 h; series mostly up to 46 µM
# In short: as §1
# [6] = tested on: MCC-26; assay: as above; conditions: MCC and control cell lines, CellTiter-Glo viability, 72 h; series mostly up to 46 µM
# In short: as §1
# [7] = tested on: HACAT; assay: as above; conditions: MCC and control cell lines, CellTiter-Glo viability, 72 h; at 44.8 µM (top of the series) unless noted
# In short: as §1
# [8] = tested on: NIH3T3; assay: as above; conditions: MCC and control cell lines, CellTiter-Glo viability, 72 h; at 44.8 µM (top of the series) unless noted
# In short: as §1
# Further: nearly all actives have a fitted effect of over 60% in size.
# On the % scale 0 is the no-effect control and ±100 the full control effect; potency means the concentration at half of the fitted maximal effect.
smiles,measurement,setting,value
O=C1NCCc2[nH]c(-c3ccncc3)cc21,Potency,[1],23.5 µM (active)
same,Potency,[2],13.2 µM (active)
same,Potency,[3],4.18 µM (active)
O=C(O)C[C@H](O)C[C@H](O)C=Cc1c(C2CC2)nc2ccccc2c1-c1ccc(F)cc1,Potency,[1],20.9 µM (active)
same,Potency,[4],5.9 µM (active)
same,Potency,[5],5.9 µM (active)
same,Potency,[2],3.32 µM (active)
same,Potency,[3],2.35 µM (active)
CCCCCCCCc1ccc(CCC(N)(CO)CO)cc1,Potency,[4],inactive
same,Potency,[6],inactive
CCCNC(=O)[C@H]1O[C@H]1C(=O)N[C@H](C(=O)N1CCC[C@@H]1C(=O)OC)C(C)CC (stereo partly specified),outcome,[7],inactive
same,Potency,[4],20.9 µM (active)
same,Potency,[5],5.26 µM (active)
same,Potency,[2],3.32 µM (active)
same,Potency,[3],18.7 µM (active)
Cc1cnc(Nc2ccc(N3CCN(C)CC3)cc2)nc1Nc1cccc(S(=O)(=O)NC(C)(C)C)c1,Potency,[1],4.18 µM (active)
same,Potency,[4],16.6 µM (active)
same,Potency,[6],8.33 µM (active)
same,Potency,[5],10.5 µM (active)
same,Potency,[2],10.5 µM (active)
c1cc(N[C@@H]2CCNC2)nc(-c2cnc3ccc(-c4cn[nH]c4)cn23)c1,Potency,[4],inactive
same,Potency,[6],inactive
same,Potency,[5],8.33 µM (active)
same,Potency,[2],7.43 µM (active)
same,Potency,[3],16.6 µM (active)
O=C(Nc1cc2cc[nH]c2cn1)c1ccccc1,Potency,[1],13.2 µM (active)
same,Potency,[5],14.8 µM (active)
COc1cc2c(cc1OC)[C@@H]1C(=O)c3ccc4c(c3O[C@@H]1CO2)C=CC(C)(C)O4,Potency,[4],inactive
same,Potency,[6],inactive
same,Potency,[5],1.87 µM (active)
same,Potency,[2],0.935 µM (active)
CN1[C@H]2CC(OC(=O)[C@@H](CO)c3ccccc3)C[C@H]1[C@H]1O[C@H]12 (stereo partly specified),outcome,[7],inactive [at 17.4 µM]
same,Potency,[4],inactive
same,Potency,[6],inactive
same,Potency,[5],inactive
same,Potency,[2],inactive
same,Potency,[3],inactive
COc1cc(C(=O)NC2CCN(C)CC2)ccc1Nc1ncc2c(n1)N(C1CCCC1)CCC(=O)N2C(C)C,Potency,[1],1.32 µM (active)
same,Potency,[5],2.35 µM (active)
CS[C@H]1SC[C@@H]2C(=O)N(C)[C@H](C(C)C)C(=O)OC[C@H](NC(=O)c3cnc4ccccc4n3)C(=O)N[C@H](C)C(=O)N(C)[C@@H]1C(=O)N(C)[C@H](C(C)C)C(=O)OC[C@H](NC(=O)c1cnc3ccccc3n1)C(=O)N[C@H](C)C(=O)N2C,Potency,[4],0.0296 µM (active)
same,Potency,[3],0.0026 µM (active)
CCC(C(=O)O)C1CCC(C)C(C(C)C(O)C(C)C(=O)C(CC)C2OC3(C=CC(O)[C@@]4(CC[C@](C)(C5CC[C@@](O)(CC)C(C)O5)O4)O3)C(C)CC2C)O1 (stereo partly specified),Potency,[1],8.33 µM (active)
same,Potency,[4],10.5 µM (active)
same,Potency,[5],2.96 µM (active)
same,Potency,[2],3.32 µM (active)
same,Potency,[3],3.72 µM (active)
CCOc1cc2c(c(F)c1OCC)C(=N)N(CC(=O)c1cc(N3CCOCC3)c(OC)c(C(C)(C)C)c1)C2,Potency,[4],inactive
same,Potency,[6],inactive
C#Cc1cccc(Nc2ncnc3cc(OCCOC)c(OCCO)cc23)c1,Potency,[1],20.9 µM (active)
same,Potency,[4],inactive
same,Potency,[6],inactive
COc1cc(OC)c(C=CS(=O)(=O)Cc2ccc(OC)c(NCC(=O)O)c2)c(OC)c1,Potency,[1],0.105 µM (active)
same,Potency,[2],0.0935 µM (active)
CCNC(=O)c1cc2c(-c3cc(OCCN4CCCC4)c(Cl)cc3Cl)nc(N)nc2s1,Potency,[1],2.35 µM (active)
same,Potency,[2],inactive
same,Potency,[3],2.96 µM (active)
COc1cc(OC)cc(-c2ccc3ncc4ccc(=O)n(-c5ccc(N6CCNCC6)c(C(F)(F)F)c5)c4c3c2)c1,Potency,[1],14.8 µM (active)
same,Potency,[5],18.7 µM (active)
same,Potency,[2],8.33 µM (active)
same,Potency,[3],16.6 µM (active)
CCOC(=O)[C@H](CCc1ccccc1)N[C@@H](C)C(=O)N1[C@@H](C(=O)O)C[C@H]2CCC[C@@H]21,Potency,[4],inactive
same,Potency,[5],inactive
same,Potency,[2],14.8 µM (active)
same,Potency,[3],inactive
CC(C)NC[C@@H](C(=O)N1CCN(c2ncnc3c2[C@H](C)C[C@H]3O)CC1)c1ccc(Cl)cc1,Potency,[4],inactive
same,Potency,[6],inactive
same,Potency,[2],1.66 µM (active)
O=C(Nc1nnc(-c2ccco2)o1)c1cc(-c2ccccc2)nc2ccccc12,Potency,[6],inactive
COc1ccc(S(=O)(=O)Nc2cc(-c3c(O)ccc4ccccc34)c(O)c3ccccc23)cc1,outcome,[1],inactive
same,Potency,[4],inactive
same,Potency,[6],inactive
same,Potency,[2],26.4 µM (active)
same,outcome,[8],inactive
same,Potency,[3],0.166 µM (active)
FC(F)(F)c1ccc(Nc2nc3ccc(Oc4ccnc(-c5ncc(C(F)(F)F)[nH]5)c4)cc3[nH]2)cc1,Potency,[6],inactive
CCc1cnn2c(NCc3ccc[n+]([O-])c3)cc(N3CCCC[C@@H]3CCO)nc12,Potency,[1],0.105 µM (active)
same,Potency,[6],0.0833 µM (active)
same,Potency,[2],0.0418 µM (active)
same,Potency,[3],0.0935 µM (active)
CCc1c(O)cc(O)c(C(=O)c2ccc(OCCN3CCOCC3)c(OC)c2)c1CC(=O)N(CCOC)CCOC,Potency,[1],11.8 µM (active)
same,Potency,[4],inactive
same,Potency,[3],1.48 µM (active)
N#Cc1ccc(COC[C@H]2O[C@@H](n3c(NCc4ccc(Cl)c(Cl)c4)nc4c(N)ncnc43)[C@@H](O)[C@@H]2O)cc1,Potency,[6],inactive
C[N+](C)([O-])CCNc1ccc(NCC[N+](C)(C)[O-])c2c1C(=O)c1c(O)ccc(O)c1C2=O,Potency,[1],0.0935 µM (active)
same,Potency,[6],inactive
O=c1c(O)c(-c2ccc(O)c(O)c2)oc2cc(O)ccc12,outcome,[7],inactive
same,Potency,[4],inactive
same,Potency,[6],inactive
same,Potency,[5],inactive
same,Potency,[2],inactive
CN(C)c1ccc2cc(C(=O)N[C@@H](CCCN=C(N)CCl)C(=O)NCc3ccccc3)ccc2c1,max response,[1],-19.2%
same,Potency,[4],inactive
same,Potency,[6],inactive
same,Potency,[2],26.4 µM (active)
same,Potency,[3],13.2 µM (active)
COc1cc(O)c2c(c1)C1OC1C[C@H](O)[C@H](O)C(=O)C=CC[C@H](C)OC2=O (stereo partly specified),Potency,[1],16.6 µM (active)
same,Potency,[3],20.9 µM (active)
CC[C@@]1([C@@H]2O[C@@H]([C@H]3O[C@@](O)(CO)[C@H](C)C[C@H]3C)C[C@H]2C)CC[C@H]([C@]2(C)CC[C@]3(C[C@H](O)[C@@H](C)[C@@H]([C@@H](C)[C@@H](OC)[C@H](C)C(=O)O)O3)O2)O1,Potency,[6],inactive
same,Potency,[5],0.512 µM (active)
same,Potency,[2],0.204 µM (active)
same,Potency,[3],0.512 µM (active)
CC(C)C[C@@H](C=O)NC(=O)[C@H](CC(C)C)NC(=O)[C@H](CC(C)C)NC(=O)OCc1ccccc1 (Cbz-Leu-Leu-Leu-aldehyde),Potency,[1],2.96 µM (active)
same,Potency,[4],2.64 µM (active)
same,Potency,[6],2.35 µM (active)
same,Potency,[5],0.935 µM (active)
same,Potency,[2],0.743 µM (active)
same,Potency,[3],1.18 µM (active)
C[C@]12CCC(=O)C=C1[C@@H]1CC1[C@H]1[C@H]3[C@@H]4C[C@H]4[C@@]4(CCC(=O)O4)[C@@]3(C)CC[C@H]12 (stereo partly specified),outcome,[1],inactive
same,Potency,[4],inactive
same,Potency,[6],inactive
same,Potency,[5],inactive
same,Potency,[2],inactive
same,outcome,[8],inactive
same,Potency,[3],inactive
CC1=C(C(=O)Nc2cc3cn[nH]c3cc2F)C(c2ccc(Cl)cc2F)N=C(c2ccnc(Cl)c2)N1 (stereo unspecified),Potency,[1],11.8 µM (active)
same,Potency,[6],inactive
same,Potency,[2],20.9 µM (active)
CCC(C=C[C@@H]1OC(=O)C=C[C@H]1C)=C[C@H](C)CC=CC(C)=C[C@@H](C)C(=O)[C@@H](C)[C@H](O)[C@@H](C)CC(C)=CC(=O)O,Potency,[1],0.124 µM (active)
same,Potency,[4],0.0984 µM (active)
same,Potency,[2],0.0049 µM (active)
same,Potency,[3],0.022 µM (active)
